# From PubChem BioAssay AID1159580 (chemical genetic matrix, 2015)
# Screen size: about 5,500 compounds; about 2,000 (36%) were called active. About 18% were inconclusive and are not listed. The list shows a part of the results. A number with no mark means an inactive call. Cut-off read from the data, not from the text of the source: active = normalized growth mostly below about 0.91 (no sharp cut-off); inconclusive = no clear call, values can overlap the other calls; inactive = mostly above about 0.92.
# Test: chemical genetic growth profiling, strain panel (AID 1159580);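 note: tested at 20 µM; growth read once vehicle control cultures reached saturation at 30 °C; 1 = growth at the plate median or of vehicle wells; lower values mean less growth of the strain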
# Conditions: S. cerevisiae deletion strains, growth OD
# [1] = locus YAL013W, strain DEP1, active compounds read low
# [2] = locus YBR229C, strain ROT2, active compounds read low
# [3] = locus YDL101C, strain DUN1, active compounds read low
# [4] = locus YDR150W, strain NUM1, active compounds read low
# [5] = locus YEL061C, strain CIN8, active compounds read low
# [6] = locus YGR078C, strain PAC10, active compounds read low
# [7] = locus YHR030C, strain SLT2, active compounds read low
# [8] = locus YHR087W, strain rtc3, active compounds read low
# [9] = locus YJR043C, strain POL32, active compounds read low
# [10] = locus YJR075W, strain HOC1, active compounds read low
# [11] = locus YLR039C, strain RIC1, active compounds read low
# [12] = locus YLR058C, strain SHM2 (second series), active compounds read low
# [13] = locus YLR085C, strain ARP6, active compounds read low
# [14] = locus YLR262C, strain YPT6, active compounds read low
# [15] = locus YML094W, strain GIM5, active compounds read low
# [16] = locus YMR219W, strain ESC1, active compounds read low
# [17] = locus YMR263W, strain SAP30, active compounds read low
# [18] = locus YMR307W, strain GAS1, active compounds read low
# [19] = locus YNL153C, strain GIM3, active compounds read low
# [20] = locus YNL298W, strain CLA4 (second series), active compounds read low
# [21] = locus YNL322C, strain KRE1, active compounds read low
# [22] = locus YNR030W, strain Alg12, active compounds read low
# [23] = locus YOL006C, strain TOP1, active compounds read low
# [24] = locus YPL055C, strain LGE1, active compounds read low
# [25] = locus YPL241C, strain CIN2, active compounds read low
# [26] = locus YPR135W, strain CTF4, active compounds read low
# [27] = locus YHR079C, strain IRE1, active compounds read low
# [28] = locus YJL095W, strain BCK1, active compounds read low
# [29] = locus YJR066W, strain TOR1, active compounds read low
# [30] = locus YLR113W, strain HOG1, active compounds read low
# [31] = locus YNL183C, strain NPR1, active compounds read low
# [32] = locus YOR231W, strain MKK1, active compounds read low
# [33] = locus YPL256C, strain CLN2, active compounds read low
# [34] = locus YDL134C, strain PPH21, active compounds read low
compound,measurement,setting,value
CCn1nc(C)c(Br)c1-c1nc(-c2ccc(C(F)(F)F)cc2)no1,normalized growth,[1],1
same,normalized growth,[2],0.999
same,normalized growth,[3],1.02
same,normalized growth,[4],0.902
same,normalized growth,[5],1.01
same,normalized growth,[6],1.01
same,normalized growth,[7],1.08
same,normalized growth,[8],1
same,normalized growth,[9],1.01
same,normalized growth,[10],1
same,normalized growth,[11],0.982
same,normalized growth,[12],1.01
same,normalized growth,[13],1.14
same,normalized growth,[14],1.03
same,normalized growth,[15],1.03
same,normalized growth,[16],0.999
same,normalized growth,[17],1.02
same,normalized growth,[18],1.15
same,normalized growth,[19],0.985
same,normalized growth,[20],1.04
same,normalized growth,[21],1.01
same,normalized growth,[22],1.02
same,normalized growth,[23],1.14
same,normalized growth,[24],0.914
same,normalized growth,[25],0.981
same,normalized growth,[26],1.02
OC[C@H]1O[C@H](OC[C@H]2O[C@@H](O)[C@H](O)[C@@H](O)[C@@H]2O)[C@H](O)[C@@H](O)[C@H]1O,normalized growth,[7],1.05
same,normalized growth,[27],1.03
same,normalized growth,[28],1.05
same,normalized growth,[29],0.982
same,normalized growth,[30],1.01
same,normalized growth,[31],0.997
same,normalized growth,[32],1.04
same,normalized growth,[33],1.06
N#CC(C#N)=C/C=C(/Sc1nc2ccccc2s1)c1ccc(Br)cc1,normalized growth,"locus YAR019C, strain CDC15, active compounds read low",0.148 (active)
same,normalized growth,"locus YBL105C, strain PKC1, active compounds read low",0.157 (active)
same,normalized growth,"locus YBR135W, strain CKS1, active compounds read low",0.189 (active)
same,normalized growth,"locus YBR136W, strain MEC1, active compounds read low",0.206 (active)
same,normalized growth,"locus YBR160W, strain CDC28, active compounds read low",0.22 (active)
same,normalized growth,"locus YDL017W, strain CDC7, active compounds read low",0.207 (active)
same,normalized growth,"locus YDL028C, strain MPS1, active compounds read low",0.28 (active)
same,normalized growth,[3],0.338 (active)
same,normalized growth,"locus YDL108W, strain KIN28, active compounds read low",0.289 (active)
same,normalized growth,"locus YDL132W, strain cdc53, active compounds read low",0.299 (active)
same,normalized growth,"locus YDL214C, strain PRR2, active compounds read low",0.144 (active)
same,normalized growth,"locus YDR052C, strain DBF4, active compounds read low",0.695 (active)
same,normalized growth,"locus YDR054C, strain cdc34, active compounds read low",0.145 (active)
same,normalized growth,"locus YDR226W, strain ADK1, active compounds read low",0.28 (active)
same,normalized growth,"locus YDR477W, strain SNF1, active compounds read low",0.144 (active)
same,normalized growth,"locus YER123W, strain YCK3, active compounds read low",0.217 (active)
same,normalized growth,"locus YER133W, strain GLC7, active compounds read low",0.168 (active)
same,normalized growth,"locus YFL009W, strain cdc4, active compounds read low",0.317 (active)
same,normalized growth,"locus YFL029C, strain CAK1, active compounds read low",0.153 (active)
same,normalized growth,"locus YFR003C, strain YPI1, active compounds read low",0.253 (active)
same,normalized growth,"locus YFR019W, strain FAB1, active compounds read low",0.146 (active)
same,normalized growth,"locus YFR028C, strain CDC14, active compounds read low",0.187 (active)
same,normalized growth,"locus YGR040W, strain KSS1, active compounds read low",0.156 (active)
same,normalized growth,"locus YGR052W, strain FMP48, active compounds read low",0.167 (active)
same,normalized growth,"locus YGR092W, strain DBF2, active compounds read low",0.155 (active)
same,normalized growth,[7],0.124 (active)
same,normalized growth,[27],0.17 (active)
same,normalized growth,"locus YHR082C, strain KSP1, active compounds read low",0.163 (active)
same,normalized growth,"locus YHR205W, strain SCH9, active compounds read low",0.0272 (active)
same,normalized growth,"locus YIL147C, strain SLN1, active compounds read low",0.215 (active)
same,normalized growth,[28],0.116 (active)
same,normalized growth,"locus YJL128C, strain PBS2, active compounds read low",0.391 (active)
same,normalized growth,"locus YJL157C, strain FAR1, active compounds read low",0.118 (active)
same,normalized growth,"locus YJR016C, strain ILV3, active compounds read low",0.176 (active)
same,normalized growth,"locus YJR066W, strain TOR1 (second series), active compounds read low",0.114 (active)
same,normalized growth,[29],0.156 (active)
same,normalized growth,"locus YKL048C, strain ELM1, active compounds read low",0.322 (active)
same,normalized growth,"locus YKL067W, strain YNK1, active compounds read low",0.137 (active)
same,normalized growth,"locus YKL101W, strain HSL1, active compounds read low",0.175 (active)
same,normalized growth,"locus YKL193C, strain SDS22, active compounds read low",0.155 (active)
same,normalized growth,"locus YKL203C, strain TOR2, active compounds read low",0.158 (active)
same,normalized growth,[30],0.218 (active)
same,normalized growth,"locus YLR133W, strain CKI1, active compounds read low",0.149 (active)
same,normalized growth,"locus YLR403W, strain SFP1, active compounds read low",0.0212 (active)
same,normalized growth,"locus YML070W, strain DAK1, active compounds read low",0.172 (active)
same,normalized growth,"locus YMR001C, strain CDC5, active compounds read low",0.126 (active)
same,normalized growth,"locus YMR205C, strain PFK2 (second series), active compounds read low",0.138 (active)
same,normalized growth,"locus YMR277W, strain FCP1, active compounds read low",0.144 (active)
same,normalized growth,"locus YNL006W, strain LST8, active compounds read low",0.13 (active)
same,normalized growth,"locus YNL020C, strain ARK1, active compounds read low",0.142 (active)
same,normalized growth,"locus YNL161W, strain CBK1, active compounds read low",0.164 (active)
same,normalized growth,[31],0.153 (active)
same,normalized growth,"locus YNL207W, strain RIO2, active compounds read low",0.21 (active)
same,normalized growth,"locus YNL222W, strain SSU72, active compounds read low",0.177 (active)
same,normalized growth,"locus YNL307C, strain MCK1 (second series), active compounds read low",0.137 (active)
same,normalized growth,"locus YOL078W, strain AVO1, active compounds read low",0.154 (active)
same,normalized growth,"locus YOL136C, strain PFK27, active compounds read low",0.161 (active)
same,normalized growth,"locus YOR061W, strain CKA2, active compounds read low",0.174 (active)
same,normalized growth,"locus YOR119C, strain RIO1, active compounds read low",0.155 (active)
same,normalized growth,[32],0.171 (active)
same,normalized growth,"locus YOR329C, strain SCD5, active compounds read low",0.164 (active)
same,normalized growth,"locus YPL031C, strain PHO85, active compounds read low",0.135 (active)
same,normalized growth,"locus YPL153C, strain RAD53, active compounds read low",0.133 (active)
same,normalized growth,"locus YPL204W, strain HRR25, active compounds read low",0.142 (active)
same,normalized growth,"locus YPL209C, strain IPL1, active compounds read low",0.159 (active)
same,normalized growth,[33],0.216 (active)
same,normalized growth,"locus YPR025C, strain CCL1, active compounds read low",0.181 (active)
same,normalized growth,"strain NNK1, active compounds read low",0.304 (active)
same,normalized growth,"strain TSCII, active compounds read low",0.157 (active)
CC(C)(O/N=C(/C(=O)N[C@@H]1C(=O)N2C(C(=O)[O-])=C(C[n+]3ccccc3)CSC12)c1csc(N)n1)C(=O)O (stereo not given in full),normalized growth,[7],1.02
same,normalized growth,[27],1.02
same,normalized growth,[28],1.01
same,normalized growth,[29],0.95
same,normalized growth,[30],1.05
same,normalized growth,[31],0.962
same,normalized growth,[32],1.02
same,normalized growth,[33],1.03
COc1cc(C2N=C(c3ccc(Cl)cc3)SC(c3ccc(Cl)cc3)=N2)cc(OC)c1OC,normalized growth,[1],1
same,normalized growth,[2],1.01
same,normalized growth,[3],1.02
same,normalized growth,[34],1.03
same,normalized growth,[4],1.02
same,normalized growth,[5],0.997
same,normalized growth,[6],1.01
same,normalized growth,[7],0.991
same,normalized growth,[8],1.02
same,normalized growth,[9],1.03
same,normalized growth,[10],0.991
same,normalized growth,[11],1.02
same,normalized growth,[12],1.04
same,normalized growth,[13],1
same,normalized growth,[14],1.03
same,normalized growth,[15],1
same,normalized growth,[16],1
same,normalized growth,[17],0.949
same,normalized growth,[19],1.01
same,normalized growth,[20],1.02
same,normalized growth,[21],1
same,normalized growth,[22],1.03
same,normalized growth,[23],0.891
same,normalized growth,[24],0.974
same,normalized growth,[25],1.01
same,normalized growth,[26],1.09
COc1ccc(-c2c(C)nc3ccc(Cl)cc3c2-c2ccccc2)cc1OC,normalized growth,[1],0.91 (active)
same,normalized growth,[2],0.937
same,normalized growth,[3],0.945
same,normalized growth,[34],0.914 (active)
same,normalized growth,[4],0.861
same,normalized growth,[5],0.949
same,normalized growth,[6],0.935
same,normalized growth,[7],0.759
same,normalized growth,[8],0.913
same,normalized growth,[9],0.977
same,normalized growth,[10],0.819 (active)
same,normalized growth,"locus YKL190W, strain CNB1, active compounds read low",0.98
same,normalized growth,[11],0.821
same,normalized growth,[12],0.986
same,normalized growth,[13],0.785
same,normalized growth,[14],0.948
same,normalized growth,[15],0.933
same,normalized growth,[16],0.947
same,normalized growth,[18],0.546 (active)
same,normalized growth,"locus YNL128W, strain TEP1, active compounds read low",1.01
same,normalized growth,[19],0.972
same,normalized growth,[20],1
same,normalized growth,[21],0.98
same,normalized growth,[22],0.889
same,normalized growth,[23],0.817
same,normalized growth,[24],0.798
same,normalized growth,[25],0.85 (active)
same,normalized growth,[26],0.754
